Among the data in PubChem BioAssay (EPA / NIEHS) are outcome and AC50 values, retold here.

Molecules are shown by their SMILES. Active and inactive are the calls of the source. Rule for the calls: active = hit-call score of the fitted dose curve at least 0.9, where 1 is the maximum; inactive = score below 0.9.

A short description of test [1]: ATG_ERE_CIS: Attagene CIS-FACTORIAL HepG2 Assay for Estrogen Response Element (ERE) (AID 2282940). The note with it: HepG2 ERE cis-reporter, Attagene RNA transcript; actives raise or lower the signal. The essentials:
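Transient MRTU transfection of human HepG2; cis-element promoters; 24 h dosing; total RNA → RT (oligo dT) → PCR → 6-FAM primer extension → HpaI digest → CE fluorescence. Bidirectional fit, DMSO baseline.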

Test [2] is described as follows: ATG_Ets_CIS: Attagene CIS-FACTORIAL HepG2 Assay for human Erythroblast Transformation Specific (ETS) (AID 2282941). The note with it: HepG2 ETS cis-reporter transcription, actives raise or lower the signal. Summed up: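 Human HepG2 hepatoma cells were transiently transfected with promoter-driven reporter constructs and treated for 24 hours. Reporter transcripts were quantified by RT-PCR with fluorescent primer extension; bidirectional curve fitting used DMSO as reference.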

Test [3] addresses Hepatocyte nuclear factor 3-beta (Homo sapiens) (UniProt Q9Y261). The test is described as follows: ATG_FoxA2_CIS: Attagene CIS-FACTORIAL HepG2 Assay for human Forkhead box A2 (FOXA2) (AID 2282942). The conditions noted are these: HepG2 cis-reporter transcription factor activity, 24 h; actives raise or lower the signal. The essentials: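 Measured: reporter mRNA induction or loss in HepG2 transiently carrying multiple cis-regulated reporter units, 24 h after dosing. Quantified by RT-PCR plus capillary electrophoresis, normalised to DMSO.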

Test [4] is described as follows: ATG_FoxO_CIS: Attagene CIS-FACTORIAL HepG2 Assay for human Forkhead box O (FoxO) (AID 2282943). The conditions noted are these: HepG2 Attagene cis-reporter, FoxO element, mRNA; actives raise or lower the signal. Summed up: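 HepG2 cells transiently transfected with cis-promoter-driven multiple reporter transcription units; 24 h after chemical dosing, reporter mRNA quantified by RT-PCR, fluorescent primer extension, HpaI digestion and capillary electrophoresis. Bidirectional fitting versus DMSO baseline.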

A short description of test [5]: ATG_GATA_CIS: Attagene CIS-FACTORIAL HepG2 Assay for human GATA Binding Protein (AID 2282944). The conditions noted are these: HepG2 GATA cis-element reporter, Attagene multiplex mRNA; actives raise or lower the signal. Summed up:
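Transient MRTU transfection, HepG2, 24 h compound exposure. Total RNA → oligo(dT) RT → PCR → 6-FAM primer extension → HpaI cut → CE. Bidirectional fit vs DMSO.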

Test [6] in a line: ATG_GLI_CIS: Attagene CIS-FACTORIAL HepG2 Assay for human Zinc Finger Protein GLI1 (AID 2282945). The note with it: HepG2, Attagene cis-factorial reporter mRNA, GLI element; actives raise or lower the signal. Summed up:
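HepG2 cells transiently transfected with cis-promoter multiplexed reporter units report endogenous transcription factor activity. After 24 h chemical exposure, reporter mRNA was quantified by RT-PCR, 6-FAM labelling, HpaI digestion and capillary electrophoresis, with bidirectional fitting against DMSO.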

Test [7] is described as follows: ATG_GRE_CIS: Attagene CIS-FACTORIAL HepG2 Assay for human Glucocorticoid Response Elements (GRE) (AID 2282947). The conditions noted are these: HepG2 GRE cis-reporter, Attagene multiplex mRNA; actives raise or lower the signal. Summed up: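 Following 24 h chemical exposure of transiently transfected HepG2 cells, total RNA was reverse-transcribed and reporter cDNA amplified, fluorescently labelled and sized by capillary electrophoresis. Signal gain or loss was fitted relative to DMSO vehicle.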

A short description of test [8]: ATG_ISRE_CIS: Attagene CIS-FACTORIAL HepG2 Assay for human Interferon Regulatory Factor 1 (IRF1) binding to an Interferon-Stimulated Response Element (ISRE) (AID 2282948). The note with it: HepG2 ISRE cis-reporter (Attagene), mRNA transcription readout; actives raise or lower the signal. Summed up:
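Cell-based cis-reporter assay; HepG2; 24 h exposure; reporter mRNA by RT-PCR plus capillary electrophoresis fluorescence; activity in either direction scored relative to DMSO.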

A short description of test [9]: ATG_M_32_CIS: Attagene CIS-FACTORIAL HepG2 Assay for M32 Transcription Factor (Internal Marker) (AID 2282949).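 Note: background control marker of the multiplexed CIS panel rather than a real target.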 The note with it: HepG2 Attagene cis-factorial M32 reporter, mRNA; actives raise or lower the signal. The essentials: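 HepG2 cells transiently transfected with multiplexed cis-regulated reporter units, dosed 24 h. Reporter mRNA quantified by RT-PCR, 6-FAM labelling, HpaI digestion and capillary electrophoresis; bidirectional fit vs DMSO.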

Test [10] deals with Bile acid receptor (Homo sapiens) (UniProt Q96RI1). The experiment in a line: ATG_IR1_CIS: Attagene CIS-FACTORIAL HepG2 Assay for human Nuclear Receptor Subfamily 1 Group H Member 4 (NR1H4), IR1 submotif (AID 2282946). The conditions noted are these: IR1 reporter transcription, actives raise or lower the signal. The essentials:
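Transient MRTU transfection, HepG2; 24 h dosing; RNA → RT-PCR → 6-FAM primer extension → HpaI digest → capillary electrophoresis fluorescence. Gain/loss of signal fitted relative to DMSO.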

Sequence of Bile acid receptor (Homo sapiens) (Q96RI1 whole entry, looked up): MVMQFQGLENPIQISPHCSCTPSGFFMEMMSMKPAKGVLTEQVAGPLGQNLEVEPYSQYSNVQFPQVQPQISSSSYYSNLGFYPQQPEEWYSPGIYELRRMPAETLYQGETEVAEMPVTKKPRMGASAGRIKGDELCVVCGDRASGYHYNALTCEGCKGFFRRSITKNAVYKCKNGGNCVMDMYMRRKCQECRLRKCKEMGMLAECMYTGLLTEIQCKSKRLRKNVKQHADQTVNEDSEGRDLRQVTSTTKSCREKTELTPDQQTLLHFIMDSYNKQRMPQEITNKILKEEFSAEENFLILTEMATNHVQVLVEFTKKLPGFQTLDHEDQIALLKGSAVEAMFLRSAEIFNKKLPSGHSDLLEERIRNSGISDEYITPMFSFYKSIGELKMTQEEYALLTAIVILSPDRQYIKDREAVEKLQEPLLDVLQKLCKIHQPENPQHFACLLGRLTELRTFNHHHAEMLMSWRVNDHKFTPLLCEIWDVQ
Sequence of Hepatocyte nuclear factor 3-beta (Homo sapiens) (Q9Y261 whole entry, looked up): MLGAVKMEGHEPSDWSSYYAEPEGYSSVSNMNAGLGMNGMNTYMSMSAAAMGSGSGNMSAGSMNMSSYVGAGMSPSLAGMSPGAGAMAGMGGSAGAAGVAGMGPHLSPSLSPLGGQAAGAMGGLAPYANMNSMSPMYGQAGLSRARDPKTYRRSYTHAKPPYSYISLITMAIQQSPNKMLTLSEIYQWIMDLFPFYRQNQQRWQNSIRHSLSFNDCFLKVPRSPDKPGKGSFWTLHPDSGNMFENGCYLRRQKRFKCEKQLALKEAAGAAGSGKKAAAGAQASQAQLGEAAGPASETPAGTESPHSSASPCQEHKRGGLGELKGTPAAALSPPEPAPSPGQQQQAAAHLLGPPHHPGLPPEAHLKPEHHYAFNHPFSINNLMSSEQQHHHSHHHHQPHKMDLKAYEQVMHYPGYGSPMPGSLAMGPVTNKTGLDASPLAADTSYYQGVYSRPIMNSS

As to `CC(Br)C(=O)O` (stereo unspecified), the outcome in test [1], in test [2], in [3], in test [4], in test [5] and in [6] was inactive. Besides, the compound was classed as inactive in test [7], in [8] and in test [9].

On to `CCc1ccccc1N`, for which the call in test [1], in test [2], in test [3], in test [4], in test [5] and in [6] was inactive. In addition, the compound was classed as inactive in test [7], in test [8] and in [9].

With `CCCCCCCCSC(=O)Oc1cc(Cl)nnc1-c1ccccc1`, the outcome in test [1], in test [3], in test [6] and in [9] was inactive. The AC50 in test [2] is 162 µM (active); in [4], 141 µM (active); in test [5], 149 µM (active); in [8] it was 164 µM (active).

On to `Cc1cc(=O)[nH]o1`, for which the call in test [1], in test [2], in [3], in test [4], in test [5] and in [6] was inactive. Moreover, the result in [7], in [8] and in [9] was inactive.

For `CCOP(=S)(OCC)SCSP(=S)(OCC)OCC`, in test [1], the half-maximal activity concentration (AC50) is 6.47 µM (active). Further, the compound was called inactive in test [2], in test [3], in test [4], in [5], in test [6] and in [7]. The call in test [8] and in test [9] was inactive.

For the compound `CC(C)c1ccc(CO)cc1`, the call in test [1], in test [2], in test [3], in test [4], in test [5] and in [6] was inactive. Further, the compound was classed as inactive in test [10], in test [8] and in [9].

For `O=Cc1cccc(Oc2ccccc2)c1`, the compound was called inactive in test [1], in test [2], in test [3], in test [4], in test [5] and in [6]. Further, the compound was called inactive in test [7], in test [8] and in [9].

For `Cc1ccccc1C(=O)Nc1cccc(OC(C)C)c1`, the result in test [1], in test [2], in test [3], in test [4], in test [5] and in test [6] was inactive. Further, the outcome in test [7], in [8] and in test [9] was inactive.

Regarding `COP(=O)(OC)O/C(=C\Cl)c1cc(Cl)c(Cl)cc1Cl`, the AC50 is 4.11 µM (active) in [1], 130 µM (active) in test [6] and 47 µM (active) in test [8]. Moreover, the compound was classed as inactive in [2], in test [3], in test [4], in test [5], in [10] and in test [9].

For `ClC1=C(Cl)[C@]2(Cl)[C@H]3[C@H]([C@H]4C=C[C@H]3C4)[C@@]1(Cl)C2(Cl)Cl`, the AC50 in [1] was 9.92 µM (active). The call in [2], in [3], in [4], in test [5], in test [6] and in test [7] was inactive. Moreover, the outcome in [8] and in test [9] was inactive.

As to `C[C@]12CC[C@H](O)CC1=CC[C@@H]1[C@@H]2CC[C@]2(C)C(=O)CC[C@@H]12`, the AC50 in test [1] was 0.987 µM (active). For the same compound, the call in test [2], in [3], in test [4], in test [5], in [6] and in [7] was inactive. In addition, the outcome in test [8] and in test [9] was inactive.

On to `Nc1ccc(Cl)cc1C(=O)c1ccccc1`, for which the result in [1], in test [2], in test [3], in [4], in test [5] and in [6] was inactive. In addition, the outcome in [10], in test [8] and in test [9] was inactive.

In the case of `COc1ccc(C=O)cc1`, the result in [1], in [2], in [3], in [4], in test [5] and in test [6] was inactive. For the same compound, the compound was called inactive in test [7], in test [8] and in test [9].

Consider `Nc1cccc(Cl)c1`, for which the compound was classed as inactive in test [1], in test [2], in test [3], in test [4], in test [5] and in test [6]. Further, the result in [10], in test [8] and in test [9] was inactive.

For `C=CC(=O)N(C)C`, the outcome in test [1], in [2], in [3], in test [4], in [5] and in test [6] was inactive. In addition, the call in [10], in test [8] and in test [9] was inactive.

Turning to `Cc1ccc2ccccc2c1C`, the compound was classed as inactive in [1], in test [2], in [3], in test [4], in test [5] and in [6]. For the same compound, the compound was classed as inactive in test [7], in [8] and in test [9].

`O=C1CCCN1`: the outcome in test [1], in test [2], in test [3], in test [4], in test [5] and in test [6] was inactive. Also, the outcome in test [10], in test [8] and in test [9] was inactive.

Turning to `C=C(C)C#N`, the compound was called inactive in test [1], in test [2], in test [3], in test [4], in [5] and in test [6]. Also, the call in test [10], in test [8] and in test [9] was inactive.
